The AC50 is the concentration at which the activity in the assay is half-maximal.

Inconclusive results are not listed. Calls of active or inactive are those of the source. How the source made its calls: active means hit-call score of the fitted dose curve at least 0.9, where 1 is the maximum; inconclusive means response in the unintended direction; inactive means score below 0.9.

Chain of Estrogen receptor (Homo sapiens) (P03372 whole entry, looked up, the tested form may be a part): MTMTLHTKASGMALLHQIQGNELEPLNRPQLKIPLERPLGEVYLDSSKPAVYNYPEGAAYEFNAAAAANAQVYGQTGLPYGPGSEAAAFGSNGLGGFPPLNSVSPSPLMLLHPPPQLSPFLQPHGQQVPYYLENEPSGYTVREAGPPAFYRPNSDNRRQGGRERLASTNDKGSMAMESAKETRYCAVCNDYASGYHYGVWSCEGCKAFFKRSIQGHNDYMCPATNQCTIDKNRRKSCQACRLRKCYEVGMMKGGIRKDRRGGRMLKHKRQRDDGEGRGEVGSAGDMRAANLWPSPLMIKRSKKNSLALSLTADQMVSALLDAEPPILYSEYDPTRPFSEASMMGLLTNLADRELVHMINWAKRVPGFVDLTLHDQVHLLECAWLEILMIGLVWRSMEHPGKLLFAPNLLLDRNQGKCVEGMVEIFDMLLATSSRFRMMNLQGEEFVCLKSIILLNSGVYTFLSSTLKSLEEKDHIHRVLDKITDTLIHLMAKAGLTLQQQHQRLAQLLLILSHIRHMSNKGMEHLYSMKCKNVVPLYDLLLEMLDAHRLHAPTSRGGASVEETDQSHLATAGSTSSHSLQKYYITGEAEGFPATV

In one test the test system is frog Estrogen Receptor (ESR2), gene 100174814. The experiment in a line: ATG_frER2_XSP1: Attagene TRANS-FACTORIAL Multi-Species (XSP1) HepG2 Assay for frog Estrogen Receptor (ESR2) (AID 2283774). In outline:
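Transactivation of an exogenous receptor-Gal4 fusion is tracked in transfected HepG2 cells via induced reporter transcript levels. After 24 h treatment, RT-PCR with capillary electrophoresis quantifies signal gain over DMSO.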
As to `CCCCC(CC)COC(=O)c1ccccc1C(=O)OCC(CC)CCCC` (stereo not given), the outcome was inactive.

Regarding `C=CC1(C)OC(=O)N(c2cc(Cl)cc(Cl)c2)C1=O` (stereo not given), the call was inactive.

Take `OC(c1ccc(Cl)cc1)(c1cncnc1)c1ccccc1Cl` (stereo not given): the AC50 is 4.32 µM (active).

As for `COc1ccc(C(c2ccc(OC)cc2)C(Cl)(Cl)Cl)cc1`, the half-maximal activity concentration (AC50) is 1.09 µM (active).

Test system in the next test: not listed separately
The experiment in a line: ACEA_AR_agonist_AUC_viability: ACEA Biosciences xCELLigence Real-Time Cell Analysis on Androgen Receptor Agonism for Viability (AID 2283775).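 On AC50: viability read 80 hours after compound addition.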 An outline of the steps:
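Read-out is area under the impedance curve at 80 h post-dose in 22Rv1 cells, with DMSO as baseline and signal loss taken as reduced viability. Compounds ran in duplicate from 100 uM final.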
`Cc1ccc(-c2c(Cl)nc(C#N)n2S(=O)(=O)N(C)C)cc1`: the AC50 is 19.2 µM (active).

On to `COC(=O)C(C)Oc1ccc(Oc2ccc(Cl)cc2Cl)cc1` (stereo not given), for which the AC50 is 50 µM (active).

Take `Cc1cc(Cl)ccc1OCC(=O)O`: the result was inactive.

Regarding `Fc1ccc(Oc2ccnc3cc(Cl)cc(Cl)c23)cc1`, the concentration at half-maximal activity (AC50) was 76.3 µM (active).

With `CCNc1nc(Cl)nc(NC(C)C)n1`, the molecule was classed as inactive.

As for `CCCCNC(=O)OCC#CI`, the concentration at half-maximal activity (AC50) is 11.6 µM (active).

For the molecule `COc1cnc(OC)n2nc(NS(=O)(=O)c3c(OCC(F)F)cccc3C(F)(F)F)nc12`, the outcome was inactive.

Regarding `N#Cc1cc(Br)c(O)c(Br)c1`, the AC50 was 59.6 µM (active).

As to `CCCCC(CC)COC(=O)c1ccccc1C(=O)OCC(CC)CCCC` (stereo not given), the AC50 was 50 µM (active).

`CCOc1cc(Oc2ccc(C(F)(F)F)cc2Cl)ccc1[N+](=O)[O-]`: the AC50 was 22.8 µM (active).

Consider `C=CC1(C)OC(=O)N(c2cc(Cl)cc(Cl)c2)C1=O` (stereo not given), for which the AC50 was 38.5 µM (active).

`CCNc1nc(Cl)nc(NCC)n1`: the result was inactive.

With `CCON=C(CC)C1=C(O)CC(c2c(C)cc(C)cc2C)CC1=O` (stereo not given), the outcome was inactive.

For the molecule `N#CC(CCc1ccc(Cl)cc1)(Cn1cncn1)c1ccccc1` (stereo not given), the half-maximal activity concentration (AC50) was 50 µM (active).

In the case of `OC(c1ccc(Cl)cc1)(c1cncnc1)c1ccccc1Cl` (stereo not given), the concentration at half-maximal activity (AC50) is 72 µM (active).

For `COc1ccc(C(c2ccc(OC)cc2)C(Cl)(Cl)Cl)cc1`, the half-maximal activity concentration (AC50) was 80.8 µM (active).

In the case of `Cc1c(F)c(F)c(COC(=O)C2C(/C=C(\Cl)C(F)(F)F)C2(C)C)c(F)c1F` (stereo not given), the call was inactive.

For the molecule `CCc1nn(C)c(C(=O)NCc2ccc(C(C)(C)C)cc2)c1Cl`, the AC50 was 25.3 µM (active).

Turning to `CC(Oc1ccc(Cl)cc1Cl)C(=O)O` (stereo not given), the outcome was inactive.

`CS/C(C)=N/OC(=O)N(C)SN(C)C(=O)O/N=C(\C)SC`: the AC50 is 79.6 µM (active).

As to `CCOC(=O)C(Cl)Cc1cc(-n2nc(C)n(C(F)F)c2=O)c(F)cc1Cl` (stereo not given), the outcome was inactive.

Test system in the next test: not listed separately
The experiment in a line: ACEA_AR_antagonist_AUC_viability: ACEA Biosciences xCELLigence Real-Time Cell Analysis on Androgen Receptor Antagonism for Viability (AID 2283776).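 Further: area under impedance growth curve at 80 h after dosing as viability; hits lower the growth signal relative to DMSO meaning cytotoxicity.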 In outline:
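22Rv1 human prostate cancer cells were seeded on electrode plates, monitored overnight, then exposed to eight 1:4 dilutions from 100 uM final. Impedance-based growth kinetics at 80 h gave an AUC viability endpoint normalized to DMSO.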
Take `COC(=O)c1ccccc1C(=O)OC`: the call was inactive.

For `Cc1ccc(-c2c(Cl)nc(C#N)n2S(=O)(=O)N(C)C)cc1`, the concentration at half-maximal activity (AC50) is 16.1 µM (active).

In the case of `CC(C)C1(C)N=C(c2nc3ccccc3cc2C(=O)O)NC1=O` (stereo not given), the molecule was called inactive.

Consider `COC(=O)C(C)Oc1ccc(Oc2ccc(Cl)cc2Cl)cc1` (stereo not given), for which the AC50 was 50 µM (active).

For `Cc1cc(Cl)ccc1OCC(=O)O`, the call was inactive.

In the case of `Fc1ccc(Oc2ccnc3cc(Cl)cc(Cl)c23)cc1`, the half-maximal activity concentration (AC50) was 60 µM (active).

With `CCNc1nc(Cl)nc(NC(C)C)n1`, the molecule was called inactive.

Regarding `CNC(=O)ON=CC(C)(C)SC`, the call was inactive.

As to `CCCCNC(=O)OCC#CI`, the concentration at half-maximal activity (AC50) is 13.9 µM (active).

With `COc1cnc(OC)n2nc(NS(=O)(=O)c3c(OCC(F)F)cccc3C(F)(F)F)nc12`, the molecule was called inactive.

In the case of `N#Cc1cc(Br)c(O)c(Br)c1`, the AC50 is 52.1 µM (active).

Take `CCCCC(CC)COC(=O)c1ccccc1C(=O)OCC(CC)CCCC` (stereo not given): the AC50 is 61.8 µM (active).

Regarding `CCOc1cc(Oc2ccc(C(F)(F)F)cc2Cl)ccc1[N+](=O)[O-]`, the concentration at half-maximal activity (AC50) is 12.9 µM (active).

For the molecule `C=CC1(C)OC(=O)N(c2cc(Cl)cc(Cl)c2)C1=O` (stereo not given), the concentration at half-maximal activity (AC50) was 83.7 µM (active).

`CCNc1nc(Cl)nc(NCC)n1`: the molecule was called inactive.

As for `CCON=C(CC)C1=C(O)CC(c2c(C)cc(C)cc2C)CC1=O` (stereo not given), the result was inactive.

As to `N#CC(CCc1ccc(Cl)cc1)(Cn1cncn1)c1ccccc1` (stereo not given), the AC50 is 25.7 µM (active).

As to `OC(c1ccc(Cl)cc1)(c1cncnc1)c1ccccc1Cl` (stereo not given), the half-maximal activity concentration (AC50) is 67.8 µM (active).

For `COc1ccc(C(c2ccc(OC)cc2)C(Cl)(Cl)Cl)cc1`, the concentration at half-maximal activity (AC50) was 76.7 µM (active).

Regarding `Cc1c(F)c(F)c(COC(=O)C2C(/C=C(\Cl)C(F)(F)F)C2(C)C)c(F)c1F` (stereo not given), the AC50 is 30.6 µM (active).

As to `CCc1nn(C)c(C(=O)NCc2ccc(C(C)(C)C)cc2)c1Cl`, the AC50 was 19.4 µM (active).

For the molecule `CC(Oc1ccc(Cl)cc1Cl)C(=O)O` (stereo not given), the molecule was called inactive.

In the case of `CS/C(C)=N/OC(=O)N(C)SN(C)C(=O)O/N=C(\C)SC`, the AC50 is 77.9 µM (active).

The next test has as its system zebrafish Estrogen Receptor (ESR2A), gene 317734. The experiment in a line: ATG_zfER2a_XSP1: Attagene TRANS-FACTORIAL Multi-Species (XSP1) HepG2 Assay for zebrafish Estrogen Receptor (ESR2A) (AID 2283778). An outline of the steps:
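Cells were transfected, dosed for 24 h, then total RNA was isolated. After oligo(dT) reverse transcription, reporter sequences were amplified, FAM-labelled by primer extension, digested with HpaI and sized by capillary electrophoresis; DMSO served as baseline.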
Consider `CCCCNC(=O)OCC#CI`, for which the molecule was classed as inactive.

For `C=CC1(C)OC(=O)N(c2cc(Cl)cc(Cl)c2)C1=O` (stereo not given), the molecule was called inactive.

On to `OC(c1ccc(Cl)cc1)(c1cncnc1)c1ccccc1Cl` (stereo not given), for which the concentration at half-maximal activity (AC50) was 4.49 µM (active).

In the case of `COc1ccc(C(c2ccc(OC)cc2)C(Cl)(Cl)Cl)cc1`, the molecule was called inactive.

A further test deals with Estrogen receptor (Homo sapiens) (UniProt P03372). The experiment in a line: ATG_hERa_XSP1: Attagene TRANS-FACTORIAL Multi-Species (XSP1) HepG2 Assay for human Estrogen Receptor (ESR1) (AID 2283780). An outline of the steps:
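HepG2 cells transiently transfected with GAL4-UAS reporter units and chimeric NR-Gal4 constructs; 24 h after dosing, reporter mRNA quantified by RT-PCR and capillary electrophoresis. Medium contained 3 nM 6-alpha-fluorotestosterone; activity fitted as gain-of-signal versus DMSO.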
On to `CCCCC(CC)COC(=O)c1ccccc1C(=O)OCC(CC)CCCC` (stereo not given), for which the molecule was classed as inactive.

In the case of `C=CC1(C)OC(=O)N(c2cc(Cl)cc(Cl)c2)C1=O` (stereo not given), the half-maximal activity concentration (AC50) is 100 µM (active).

Regarding `OC(c1ccc(Cl)cc1)(c1cncnc1)c1ccccc1Cl` (stereo not given), the half-maximal activity concentration (AC50) was 2.22 µM (active).

In the case of `COc1ccc(C(c2ccc(OC)cc2)C(Cl)(Cl)Cl)cc1`, the AC50 is 0.821 µM (active).

The test system of another test is turtle Estrogen Receptor (ESR1), gene 101933533. The experiment in a line: ATG_trERa_XSP1: Attagene TRANS-FACTORIAL Multi-Species (XSP1) HepG2 Assay for turtle Estrogen Receptor (ESR1) (AID 2283781). In outline:
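Activity was taken as gain of reporter transcript over DMSO controls. HepG2 cells carrying GAL4-UAS-driven reporters were exposed for 24 h before RNA was extracted and reporter sequences were measured by fluorescence after capillary separation.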
Turning to `CCCCC(CC)COC(=O)c1ccccc1C(=O)OCC(CC)CCCC` (stereo not given), the call was inactive.

As to `C=CC1(C)OC(=O)N(c2cc(Cl)cc(Cl)c2)C1=O` (stereo not given), the AC50 was 100 µM (active).

As to `OC(c1ccc(Cl)cc1)(c1cncnc1)c1ccccc1Cl` (stereo not given), the half-maximal activity concentration (AC50) is 2.12 µM (active).

As to `COc1ccc(C(c2ccc(OC)cc2)C(Cl)(Cl)Cl)cc1`, the concentration at half-maximal activity (AC50) was 1.32 µM (active).

The record behind these values is PubChem BioAssay (EPA / NIEHS).
